PubChem BioAssay (NCI)
The panel holds about 79,000 compounds, 15% with a hit somewhere; the sample as a whole holds those more often. A number with no mark means an inactive call. Calls of active or inactive are those of the source. No stated cut-off is given here; in the data, active means growth inhibition above about 70%; inactive means the rest.

experiment: NCI Yeast Anticancer Drug Screen. Data for the rad50 strain (AID 155);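 further: 0% = growth of vehicle-only cultures of the same strain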; conditions: S. cerevisiae rad50 strain growth inhibition; at 50.0 µM; hits give high values
Summary of the method: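 Relative growth inhibition (compound vs vehicle) was measured in yeast with a defined repair-gene alteration.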

**Q.** With ClCCOCCOc1c(Cl)cc(Cl)c(Cl)c1Cl as the compound, how does the growth inhibition read?
**A.** 58.4%

**Q.** For Cc1ccc(S(=O)(=O)C(=S)Sc2ccccc2)cc1, which growth inhibition is on record?
**A.** 45.5%

**Q.** With CCC(C)(C)c1ccc(OCCO)c([N+](=O)[O-])c1 as the compound, how does the growth inhibition read?
**A.** 77.3% (active)

**Q.** For CCCCCCC(C)S(=O)(=O)c1ccc(C)cc1 (stereo unspecified), which growth inhibition is on record?
**A.** 58.5%

**Q.** Which growth inhibition does the source give for O=C1N(Cc2ccccc2)CC1(c1ccccc1)C1CCCCC1O (stereo unspecified) here?
**A.** -18.1%

**Q.** With COc1cc2c(oc(=O)c3cc(C)cc(OC)c32)c2c(C3OC(C)C(O)C(C)(O)C3O)ccc(O)c12 (stereo unspecified) as the compound, how does the growth inhibition read?
**A.** 90.2% (active)

**Q.** For CCc1cc(C)cc(NC(=O)OC2CCCCC2C)c1 (stereo unspecified), which growth inhibition is on record?
**A.** 90.2% (active)

**Q.** Which growth inhibition does the source give for Cc1cc(Nc2ccc(N=Nc3ccc(O)c4ncccc34)cc2)nc(C)n1 here?
**A.** 71.1% (active)

**Q.** With Oc1ccc(C2SC(c3ccc(O)cc3)SC(c3ccc(O)cc3)S2)cc1 (stereo unspecified) as the compound, how does the growth inhibition read?
**A.** 97.6% (active)

**Q.** For O=[N+]([O-])c1cnc(Sc2cncc[n+]2[O-])s1, which growth inhibition is on record?
**A.** 99.5% (active)

**Q.** Which growth inhibition does the source give for O=C(C1=Cc2ccccc2OC1)N1CCN(c2cccc(Cl)c2)CC1 here?
**A.** 49.3%

**Q.** Which growth inhibition does the source give for O=C1C=CC(=O)c2cc(Sc3ccccc3)c(=O)ccc21 here?
**A.** 81.2% (active)

**Q.** Which growth inhibition does the source give for O=C(O)CCCCCCC(=O)CCl here?
**A.** 72% (active)

**Q.** Which growth inhibition does the source give for CC(=O)NC1=C(Sc2ccc(C)cc2)C(=O)c2ccccc2C1=O here?
**A.** 54.4%

**Q.** With Cc1cc(O)c(C=NC(=S)C(N)=S)c(=O)o1 as the compound, how does the growth inhibition read?
**A.** -27.7%

**Q.** With Cc1cc(C)c(Cc2cc(C(C)(C)C)cc(C)c2O)cc1Cc1cc(C(C)(C)C)cc(C)c1O as the compound, how does the growth inhibition read?
**A.** 51.4%

**Q.** With O=C(O)CCC/C(=N\Nc1ccccc1)C(=O)O as the compound, how does the growth inhibition read?
**A.** 98.5% (active)

**Q.** Which growth inhibition does the source give for Cc1cc(Oc2nc(Cl)nc(C(Cl)(Cl)Cl)c2Cl)cc(C)c1N(C)C (tested in a mixture with another compound) here?
**A.** 92.8% (active)

**Q.** For CC(NCCO)c1ccc2ccccc2c1 (stereo unspecified), which growth inhibition is on record?
**A.** 2.15%

**Q.** With [O-][n+]1ccc(Br)c(/C=C/c2ccccc2)c1 as the compound, how does the growth inhibition read?
**A.** 24.1%

**Q.** With O=C(NCCNCCNCCNC(=O)c1cc(-c2ccccc2)nc2ccccc12)c1cc(-c2ccccc2)nc2ccccc12 as the compound, how does the growth inhibition read?
**A.** 98.7% (active)

**Q.** For CC(C)C(Sc1nc(-c2ccccc2)c(-c2ccccc2)[nH]1)C(=O)NN (stereo unspecified), which growth inhibition is on record?
**A.** 90.2% (active)

**Q.** With O=C(CNc1cccc(Cl)c1)Nn1c(-c2ccccc2)nc2ccccc2c1=O as the compound, how does the growth inhibition read?
**A.** 92% (active)

**Q.** For O=C(COc1ccc(Cl)c(Cl)c1)Nc1ccc[n+](Cc2ccc(Cl)c(Cl)c2)c1, which growth inhibition is on record?
**A.** 99.6% (active)

**Q.** Which growth inhibition does the source give for CCOC(=O)c1cnccc1CC1(C#N)c2ccccc2C=CN1C(=O)c1ccccc1 (stereo unspecified) here?
**A.** 86.7% (active)

**Q.** With O=C1C(N2CCOCC2)=C(Cl)C(=O)c2ncccc21 as the compound, how does the growth inhibition read?
**A.** 83.8% (active)

experiment: NCI Yeast Anticancer Drug Screen. Data for the mec2-1 strain (AID 157); conditions: S. cerevisiae mec2-1 strain, at 5.0 µM (retest, dose inferred, filed as 0.5), hits give high values
Summary of the method: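 Vehicle-treated cultures served as reference for growth inhibition of compound-exposed mec2-1 yeast.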

**Q.** With COC(=O)/C=C/c1cccc[n+]1[O-] as the compound, how does the growth inhibition read?
**A.** 3%

**Q.** For CN(C)CCCNc1c(C#N)[n+]([O-])c2cc(Cl)ccc2[n+]1[O-], which growth inhibition is on record?
**A.** 72% (active)

**Q.** With Cc1c(N=Nc2ccc(Br)cc2)c(-c2ccccc2)nn1C(N)=S as the compound, how does the growth inhibition read?
**A.** 1%

**Q.** Which growth inhibition does the source give for COc1cc2c(c(OC)c1OC)-c1ccc(O)c(=O)cc1C(N=Cc1ccccc1)CC2 (stereo unspecified) here?
**A.** -6%

**Q.** For CCC(C)SC1SCC2C(=O)N(C)C3(CC3C)C(=O)OCC(NC(=O)c3nc4ccccc4cc3O)C(=O)NC(C)C(=O)N(C)C1C(=O)N(C)C1(CC1C)C(=O)OCC(NC(=O)c1nc3ccccc3cc1O)C(=O)NC(C)C(=O)N2C (stereo unspecified), which growth inhibition is on record?
**A.** 99% (active)

**Q.** With O=C(N/C(=C\c1ccc2c(c1)OCO2)c1nc2ccccc2s1)c1ccccc1 as the compound, how does the growth inhibition read?
**A.** 1%

**Q.** Which growth inhibition does the source give for CCCC/C=C1/CCC(CN(C)C)C1=O (stereo unspecified) here?
**A.** -2%

**Q.** For O=C(O)c1cc2c(cc1CC(Cc1ccc3c(c1)CCCC3)C(=O)O)CCCC2 (stereo unspecified), which growth inhibition is on record?
**A.** 16%

**Q.** Which growth inhibition does the source give for CCNC(=O)COc1ccc(Cl)cc1Cl here?
**A.** -10%

**Q.** With Fc1ccc(OCCC(Cn2ccnc2)c2ccc(Cl)cc2Cl)cc1 (stereo unspecified) as the compound, how does the growth inhibition read?
**A.** 56%

**Q.** Which growth inhibition does the source give for Cc1ccc(NC(=O)/C(CC(=O)c2sc(Nc3ccc(Cl)c(Cl)c3)nc2C)=N\Nc2ccc([N+](=O)[O-])cc2[N+](=O)[O-])c(C)c1 here?
**A.** -4%

**Q.** Which growth inhibition does the source give for Oc1ccc(C/C=C/c2ccccc2)cc1O here?
**A.** 4%

**Q.** With CC(=O)OC1=CC2=CCC3C(CCC4(C)C(C(C)=O)CCC34)C2(C)CC1 (stereo unspecified) as the compound, how does the growth inhibition read?
**A.** -6%

**Q.** With CCCCNc1ccc(-c2c(N)nc(N)nc2CC)cc1[N+](=O)[O-] as the compound, how does the growth inhibition read?
**A.** -16%

**Q.** Which growth inhibition does the source give for ClCCOCCOc1c(Cl)cc(Cl)c(Cl)c1Cl here?
**A.** 0%

**Q.** Which growth inhibition does the source give for Cc1ccc(S(=O)(=O)C(=S)Sc2ccccc2)cc1 here?
**A.** 8%

**Q.** With CCC(C)(C)c1ccc(OCCO)c([N+](=O)[O-])c1 as the compound, how does the growth inhibition read?
**A.** 8%

**Q.** With CCCCCCC(C)S(=O)(=O)c1ccc(C)cc1 (stereo unspecified) as the compound, how does the growth inhibition read?
**A.** 14%

**Q.** For O=C1N(Cc2ccccc2)CC1(c1ccccc1)C1CCCCC1O (stereo unspecified), which growth inhibition is on record?
**A.** -5%

**Q.** With COc1cc2c(oc(=O)c3cc(C)cc(OC)c32)c2c(C3OC(C)C(O)C(C)(O)C3O)ccc(O)c12 (stereo unspecified) as the compound, how does the growth inhibition read?
**A.** 72% (active)

**Q.** For CCc1cc(C)cc(NC(=O)OC2CCCCC2C)c1 (stereo unspecified), which growth inhibition is on record?
**A.** 35%

**Q.** With Cc1cc(Nc2ccc(N=Nc3ccc(O)c4ncccc34)cc2)nc(C)n1 as the compound, how does the growth inhibition read?
**A.** -4%

**Q.** For Oc1ccc(C2SC(c3ccc(O)cc3)SC(c3ccc(O)cc3)S2)cc1 (stereo unspecified), which growth inhibition is on record?
**A.** -1%

**Q.** For O=[N+]([O-])c1cnc(Sc2cncc[n+]2[O-])s1, which growth inhibition is on record?
**A.** 100% (active)

**Q.** With O=C(C1=Cc2ccccc2OC1)N1CCN(c2cccc(Cl)c2)CC1 as the compound, how does the growth inhibition read?
**A.** -6%

**Q.** For O=C1C=CC(=O)c2cc(Sc3ccccc3)c(=O)ccc21, which growth inhibition is on record?
**A.** 29%

**Q.** With O=C(O)CCCCCCC(=O)CCl as the compound, how does the growth inhibition read?
**A.** 22%

**Q.** With CC(=O)NC1=C(Sc2ccc(C)cc2)C(=O)c2ccccc2C1=O as the compound, how does the growth inhibition read?
**A.** 96% (active)

**Q.** For Cc1cc(O)c(C=NC(=S)C(N)=S)c(=O)o1, which growth inhibition is on record?
**A.** 13%

**Q.** For Cc1cc(C)c(Cc2cc(C(C)(C)C)cc(C)c2O)cc1Cc1cc(C(C)(C)C)cc(C)c1O, which growth inhibition is on record?
**A.** -5%

**Q.** For O=C(O)CCC/C(=N\Nc1ccccc1)C(=O)O, which growth inhibition is on record?
**A.** 2%

**Q.** With Cc1cc(Oc2nc(Cl)nc(C(Cl)(Cl)Cl)c2Cl)cc(C)c1N(C)C (tested in a mixture with another compound) as the compound, how does the growth inhibition read?
**A.** -6%

**Q.** With CC(NCCO)c1ccc2ccccc2c1 (stereo unspecified) as the compound, how does the growth inhibition read?
**A.** 3%

**Q.** With [O-][n+]1ccc(Br)c(/C=C/c2ccccc2)c1 as the compound, how does the growth inhibition read?
**A.** -5%

**Q.** With O=C(NCCNCCNCCNC(=O)c1cc(-c2ccccc2)nc2ccccc12)c1cc(-c2ccccc2)nc2ccccc12 as the compound, how does the growth inhibition read?
**A.** -10%

**Q.** With CC(C)C(Sc1nc(-c2ccccc2)c(-c2ccccc2)[nH]1)C(=O)NN (stereo unspecified) as the compound, how does the growth inhibition read?
**A.** -36%

**Q.** Which growth inhibition does the source give for O=C(CNc1cccc(Cl)c1)Nn1c(-c2ccccc2)nc2ccccc2c1=O here?
**A.** -1%

**Q.** With O=C(COc1ccc(Cl)c(Cl)c1)Nc1ccc[n+](Cc2ccc(Cl)c(Cl)c2)c1 as the compound, how does the growth inhibition read?
**A.** 1%

**Q.** Which growth inhibition does the source give for CCOC(=O)c1cnccc1CC1(C#N)c2ccccc2C=CN1C(=O)c1ccccc1 (stereo unspecified) here?
**A.** -2%

**Q.** With O=C1C(N2CCOCC2)=C(Cl)C(=O)c2ncccc21 as the compound, how does the growth inhibition read?
**A.** 30%
